This is one part of the list. Unmarked numbers belong to inactive results. Activity calls are given as the source filed them.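 The calls were made as follows: active = mean inhibition across replicates above the hit cutoff set in the primary screen (cut at about 15% in these data); inactive = the rest.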
What follows are compounds tested against Acyl-protein thioesterase 1 (Homo sapiens) (UniProt O75608) (assay: LYPLA1 inhibitors, retest, confirmation, counter-screen for PME1 inhibitor project, biochemical, fluorescence polarization, FP-Rh probe ABPP (AID 2233;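 also: loss of FP-Rh probe labeling of LYPLA1 seen as lower polarization; 0% = LYPLA1 with DMSO and 100% = wells lacking LYPLA1 enzyme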)). Conditions: recombinant LYPLA1, FP-Rh probe fluorescence polarization; at 5.9 µM; hits give high values.
Acyl-protein thioesterase 1 (Homo sapiens), sequence (O75608 whole entry, looked up): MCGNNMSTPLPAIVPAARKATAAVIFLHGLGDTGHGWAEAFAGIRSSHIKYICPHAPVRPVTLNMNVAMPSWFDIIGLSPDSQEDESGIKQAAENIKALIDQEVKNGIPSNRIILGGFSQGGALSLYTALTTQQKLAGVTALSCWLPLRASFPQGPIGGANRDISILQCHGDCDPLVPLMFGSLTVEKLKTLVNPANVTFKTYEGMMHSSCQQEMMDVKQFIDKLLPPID

**Q.** With `Cc1ccc(S(=O)(=O)N2CCC(C(=O)N[C@@H](C)C(=O)NCc3ccco3)CC2)cc1` as the compound, how does the inhibition read?
**A.** 2.78%

**Q.** Which inhibition does the source give for `CCOc1ccccc1N1CCN(C(=O)c2ccc3[nH]c(C)c(C)c3c2)CC1` here?
**A.** 29.3% (active)

**Q.** With `COc1ccccc1C(=O)NC(CCSC)C(=O)N1CCN(C/C=C/c2ccccc2)CC1` (stereo not drawn) as the compound, how does the inhibition read?
**A.** 19.9% (active)

**Q.** How did the inhibition turn out when `COc1cccc(NC(=O)N2CCCC2C(=O)NC2CCCCC2)c1` (stereo not drawn) was run?
**A.** 2.88%

**Q.** Which inhibition does the source give for `CCCCn1c(N)c(N(CCC(C)C)C(=O)CC2OC(=O)c3ccccc32)c(=O)[nH]c1=O` (stereo not drawn) here?
**A.** 0.51%

**Q.** For `O=c1[nH]n(-c2cccc(Cl)c2)c2ncccc12`, which inhibition is on record?
**A.** 2.75%

**Q.** With `C=CCNC(=O)c1sc(SC)cc1-c1ccc(Cl)cc1` as the compound, how does the inhibition read?
**A.** 23.5% (active)

**Q.** For `Cc1ccc(N2CCN(C3=NC(=O)/C(=C\c4cccs4)S3)CC2)cc1`, which inhibition is on record?
**A.** 37% (active)

**Q.** How did the inhibition turn out when `O=C(CCn1c(SCC(=O)c2ccccc2)nc2ccccc2c1=O)NCc1ccc(F)cc1` was run?
**A.** -4.57%

**Q.** Which inhibition does the source give for `COc1ccc(N2CC(C(=O)NCCN3C(=O)S/C(=C\c4cccnc4)C3=O)CC2=O)c(OC)c1` (stereo not drawn) here?
**A.** 1.04%

**Q.** How did the inhibition turn out when `O=C(CN1CCN(c2cccc(Cl)c2)CC1)Nc1ccc(S(=O)(=O)N2CCOCC2)cc1` was run?
**A.** 23.3% (active)

**Q.** Which inhibition does the source give for `COc1ccc(-c2nc(CS(=O)CC(=O)NCc3ccccn3)c(C)o2)cc1` (stereo not drawn) here?
**A.** 16.5% (active)

**Q.** For `CCC(=C/c1sc2ccc3ccccc3c2[n+]1C)/C=C1\Sc2ccc3ccccc3c2N1C`, which inhibition is on record?
**A.** 78.8% (active)

**Q.** With `Cc1cccc(N2CCN(C(=O)CN(C)S(=O)(=O)c3ccc4c(c3)CCC(=O)N4)CC2)c1C` as the compound, how does the inhibition read?
**A.** 26.9% (active)

**Q.** With `O=C(COc1ccc(Cl)cc1)N1CCN(c2cccc(C(F)(F)F)c2)CC1` as the compound, how does the inhibition read?
**A.** 31.6% (active)

**Q.** Which inhibition does the source give for `COCCOC(=O)c1sc(=S)n(CCOC)c1N` here?
**A.** 13.4%

**Q.** For `CCN1CCN(CCNC(=O)c2ccc3c(c2)NC(=O)/C(=C\c2ccc(OC)c(OC)c2)S3)CC1`, which inhibition is on record?
**A.** 19.4% (active)

**Q.** For `O=C(c1ccc(-c2ccccc2)cc1)C1CCCN(C(=O)c2cncs2)C1` (stereo not drawn), which inhibition is on record?
**A.** 30.7% (active)

**Q.** With `CCN1C(=O)/C(=C2/Sc3ccccc3N2CCCS(=O)(=O)O)SC1=S` as the compound, how does the inhibition read?
**A.** 9.65%

**Q.** How did the inhibition turn out when `O=c1[nH]n(-c2ccc([N+](=O)[O-])cc2)c(=O)c2ccccc12` was run?
**A.** 17.7% (active)

**Q.** With `CCOc1ccc(C(=O)NC(=S)Nc2ccc(N3CCOCC3)c(Cl)c2)cc1[N+](=O)[O-]` as the compound, how does the inhibition read?
**A.** 24.6% (active)

**Q.** Which inhibition does the source give for `CN(CCOc1ccccc1)C(=O)c1cc(COc2c(F)cccc2F)on1` here?
**A.** 12.1%

**Q.** With `CSc1c(SCc2ccccc2)cnn(Cc2ccccc2)c1=O` as the compound, how does the inhibition read?
**A.** 2.84%
